# Results as given in the supplement of paper PMC3545927.
# Some of the results follow. No count for the full screen is at hand.
# B1: HC584 (peptide)
# chain: CAQYFLTRVEAGNASASA
# B2: HC937 (peptide)
# chain: CADHLEFWEGAGNASASA
# B3: HC2318 (peptide)
# chain: CATVPCHRPSAGNASASA
# B4: HC1336 (peptide)
# chain: CASFGSSSTSAGNASASA
# B5: HC407 (peptide)
# chain: CAPCGIVPAKAGNASASA
# B6: HC1824 (peptide)
# chain: CAITPCSGSWAGNASASA
# B7: FS-3017 (peptide)
# chain: CARPKRRKPRAGNASASA
# B8: HC2184 (peptide)
# chain: CAEVITSTWVAGNASASA
# B9: HC31 (peptide)
# chain: CAMEECKQHLAGNASASA
# B10: HC2311 (peptide)
# chain: CADVPCHRPSAGNASASA
# B11: FS-408 (peptide)
# chain: CADIHRNKRKAGNASASA
# B12: FS-1610 (peptide)
# chain: CARSARRKRKAGNASASA
# B13: HC1392 (peptide)
# chain: CARSACQRQKAGNASASA
# B14: FS-324 (peptide)
# chain: CACVWRRKRKAGNASASA
# B15: FS-1316 (peptide)
# chain: CADVPRRKRKAGNASASA
# B16: HC2439 (peptide)
# chain: CAPREVPCHRAGNASASA
# B17: HC2108 (peptide)
# chain: CAWDVVCCSMAGNASASA
# B18: FS-1711 (peptide)
# chain: CARGPRRASAAGNASASA
# B19: FS-226 (peptide)
# chain: CADSGGARRSAGNASASA
# B20: FS-855 (peptide)
# chain: CARGPRARRSAGNASASA
# B21: FS-856 (peptide)
# chain: CARGPRRRRSAGNASASA
# B22: FS-2545 (peptide)
# chain: CARAKRNAVLAGNASASA
# B23: HC2550 (peptide)
# chain: CASTPCSAVLAGNASASA
# B24: FS-1993 (peptide)
# chain: CARAKRFVSIAGNASASA
# B25: HC2557 (peptide)
# chain: CASTPCSASLAGNASASA
# B26: FS-1992 (peptide)
# chain: CARAKRFLRKAGNASASA
# B27: FS-2635 (peptide)
# chain: CARAKRFASLAGNASASA
# B28: FS-1681 (peptide)
# chain: CARAKRVSWDAGNASASA
# B29: HC928 (peptide)
# chain: CATTVRLRAYAGNASASA
# B30: HC1473 (peptide)
# chain: CAVQAWKSKKAGNASASA
# B31: FS-2955 (peptide)
# chain: CARIRRMWNDAGNASASA
# B32: FS-1753 (peptide)
# chain: CARMMRPVSDAGNASASA
# B33: FS-2655 (peptide)
# chain: CARDVRLVDAAGNASASA
# B34: FS-2355 (peptide)
# chain: CARMRRYADAAGNASASA
# B35: FS-2393 (peptide)
# chain: CAREDRDVNDAGNASASA
# B36: FS-2339 (peptide)
# chain: CARIRRMADAAGNASASA
# B37: FS-2522 (peptide)
# chain: CARSGRSANAAGNASASA
# B38: HC452 (peptide)
# chain: CATDCFRKHPAGNASASA
# B39: HC549 (peptide)
# chain: CAYLKGKWVPAGNASASA
# B40: HC1779 (peptide)
# chain: CAMEECSQHPAGNASASA
# B41: FS-2694 (peptide)
# chain: CARKKRSTGVAGNASASA
# B42: FS-1996 (peptide)
# chain: CARCKRDCLEAGNASASA
# B43: FS-2037 (peptide)
# chain: CARKKRTLRGAGNASASA
# B44: HC2236 (peptide)
# chain: CAEVVTSTGVAGNASASA
# B45: FS-2482 (peptide)
# chain: CARCKRTVLDAGNASASA
# B46: FS-1818 (peptide)
# chain: CARCKRGMKKAGNASASA
# B47: FS-1849 (peptide)
# chain: CARCRRGFGVAGNASASA
# B48: FS-2898 (peptide)
# chain: CARCKRGTGVAGNASASA
# B49: FS-3243 (peptide)
# chain: CARCVRDCDPAGNASASA
# Target: furin, P09958
# Sequence (P09958 whole entry): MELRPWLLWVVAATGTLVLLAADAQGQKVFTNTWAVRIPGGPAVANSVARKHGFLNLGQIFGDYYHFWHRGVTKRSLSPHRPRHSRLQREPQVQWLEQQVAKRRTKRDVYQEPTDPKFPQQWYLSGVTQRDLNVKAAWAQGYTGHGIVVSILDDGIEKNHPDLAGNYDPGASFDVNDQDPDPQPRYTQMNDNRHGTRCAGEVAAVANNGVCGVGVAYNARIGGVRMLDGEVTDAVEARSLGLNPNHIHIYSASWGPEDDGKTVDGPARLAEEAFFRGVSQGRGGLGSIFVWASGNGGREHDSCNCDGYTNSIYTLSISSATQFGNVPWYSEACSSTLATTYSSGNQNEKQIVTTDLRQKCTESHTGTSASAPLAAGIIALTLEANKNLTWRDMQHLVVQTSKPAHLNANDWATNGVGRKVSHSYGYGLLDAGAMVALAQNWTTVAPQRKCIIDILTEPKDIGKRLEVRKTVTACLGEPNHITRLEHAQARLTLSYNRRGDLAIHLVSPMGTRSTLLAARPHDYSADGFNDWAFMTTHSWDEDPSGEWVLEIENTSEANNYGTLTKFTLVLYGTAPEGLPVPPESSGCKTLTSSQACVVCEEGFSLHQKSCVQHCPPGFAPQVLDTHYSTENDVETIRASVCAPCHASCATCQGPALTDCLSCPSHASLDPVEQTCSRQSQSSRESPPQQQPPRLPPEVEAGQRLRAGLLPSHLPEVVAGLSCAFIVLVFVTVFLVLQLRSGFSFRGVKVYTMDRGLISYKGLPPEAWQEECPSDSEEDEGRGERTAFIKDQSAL
# Experiment: furin cleavage Z-score vs untreated control; higher = more cleavage, active = 3.5 or more, inactive = 1 or less, 8 variable residues between constant flanks
# Procedure, shortened: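 The cleavage Z-score is the log read count relative to furin-free reactions, lowess-adjusted and scaled by median absolute deviation. Counts came from sequencing DNA released from bead-bound 8-mer peptide–cDNA fusions after digestion with purified furin for 7.5, 15 or 30 min.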
# 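Also: purified furin at 1:10 enzyme:substrate in 50 mM HEPES pH 7.5.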
Sequence,furin cleavage Z-score (7.5 min),furin cleavage Z-score (15 min),furin cleavage Z-score (30 min)
B1,-0.544 (inactive),-0.576 (inactive),0.581 (inactive)
B2,0.211 (inactive),-1.35 (inactive),0.811 (inactive)
B3,-1.23 (inactive),0.611 (inactive),0.585 (inactive)
B4,-0.845 (inactive),-1.34 (inactive),0.561 (inactive)
B5,0.926 (inactive),0.441 (inactive),0.898 (inactive)
B6,-0.759 (inactive),-0.739 (inactive),-0.66 (inactive)
B7,6.7 (active),9.47 (active),8.98 (active)
B8,-0.201 (inactive),-0.151 (inactive),0.767 (inactive)
B9,0.641 (inactive),0.811 (inactive),0.523 (inactive)
B10,0.698 (inactive),1.24,0.271 (inactive)
B11,0.37 (inactive),0.486 (inactive),2.04
B12,9.41 (active),11.4 (active),7.56 (active)
B13,0.38 (inactive),-0.49 (inactive),1.17
B14,4.9 (active),7.08 (active),5.25 (active)
B15,7.09 (active),7.66 (active),8.13 (active)
B16,-1.48 (inactive),1.55,-0.302 (inactive)
B17,0.349 (inactive),-0.375 (inactive),0.29 (inactive)
B18,-0.617 (inactive),-0.431 (inactive),-0.848 (inactive)
B19,-0.625 (inactive),-0.697 (inactive),-0.757 (inactive)
B20,7.87 (active),7.54 (active),4.95 (active)
B21,11.2 (active),10 (active),7.78 (active)
B22,6.45 (active),7.8 (active),6.91 (active)
B23,-1.46 (inactive),-0.0198 (inactive),-0.52 (inactive)
B24,4.74 (active),4.17 (active),5.92 (active)
B25,0.819 (inactive),0.0223 (inactive),0.939 (inactive)

Sequence,furin cleavage Z-score (7.5 min),furin cleavage Z-score (15 min),furin cleavage Z-score (30 min)
B26,4.11 (active),4.74 (active),7.62 (active)
B27,4.64 (active),6.47 (active),8.89 (active)
B28,-0.617 (inactive),0.099 (inactive),0.302 (inactive)
B29,0.53 (inactive),0.398 (inactive),-0.429 (inactive)
B30,0.322 (inactive),1.5,-0.486 (inactive)
B31,3.22,2.6,4.32 (active)
B32,-0.43 (inactive),0.272 (inactive),-0.677 (inactive)
B33,-0.899 (inactive),-0.757 (inactive),0.398 (inactive)
B34,5.77 (active),7.7 (active),6.66 (active)
B35,-1.02 (inactive),-2.7 (inactive),0.632 (inactive)
B36,8.4 (active),10.5 (active),8.11 (active)
B37,1.32,0.616 (inactive),1.79
B38,0.56 (inactive),-0.196 (inactive),1.34
B39,0.545 (inactive),-0.258 (inactive),-0.41 (inactive)
B40,-0.177 (inactive),-0.782 (inactive),2.64
B41,8.73 (active),11.5 (active),10.3 (active)
B42,9.7 (active),9.34 (active),8.23 (active)
B43,5.12 (active),8.31 (active),6.62 (active)
B44,0.288 (inactive),-1.6 (inactive),-0.142 (inactive)
B45,0.324 (inactive),1.14,3.14
B46,0.324 (inactive),0.604 (inactive),3.09
B47,0.0621 (inactive),1.42,1.48
B48,6.24 (active),6.78 (active),5.78 (active)
B49,0.0718 (inactive),1.92,2.77
